The text below walks through data of ChEMBL document CHEMBL1157539, “Thousands of chemical starting points for antimalarial lead identification” (Nature, 2010).

A word on the Inhibition: it is the percentage by which the read-out fell short of the control. Higher therefore signals a strong effect.

Assay type in all cases: functional
Assay [1] relates to Plasmodium falciparum. Put plainly: GSK_TCMDC: Inhibition of Plasmodium falciparum 3D7 in whole red blood cells, using parasite LDH activity as an index of growth. Test compounds present at 2uM.
The subject of assay [2] is Plasmodium falciparum. The assay can be described thus: GSK_TCMDC: Inhibition of Plasmodium falciparum Dd2 in whole red blood cells, using parasite LDH activity as an index of growth. Test compounds present at 2uM.
The next assay relates to HepG2. The assay can be described thus: GSK_TCMDC: Percent inhibition of human HepG2 cell line. Test compounds present at 10uM.

As to `COc1ccc2ncc(F)c(NC(=O)C3CCC(NCc4cc5cc(F)cc(F)c5[nH]4)CC3)c2n1.Cl` (centres undefined), the Inhibition in the assay with Plasmodium falciparum [1] was 95%; in the assay with Plasmodium falciparum [2] it was 15%; with HepG2, 18%.
Turning to `Cc1[nH]c(C)c(-c2ccc(-c3ccc(Cl)cc3)cc2)c(=O)c1Cl`, the figures for the Inhibition with Plasmodium falciparum [1], in the assay on Plasmodium falciparum [2] and in the assay with HepG2 were 96%, 96% and 0%, respectively.
Regarding `Br.CCOC(=O)c1c(CNc2ccncc2)n(C)c2cc(Br)c(OC(C)=O)cc12`, the Inhibition came to 96% in the assay with Plasmodium falciparum [1], 93% with Plasmodium falciparum [2] and 0% with HepG2.
`CC1CN(S(=O)(=O)c2ccc(NC(=O)c3cc(-c4ccccc4O)n[nH]3)cc2)CC(C)O1` (centres undefined): the figures for the Inhibition in the assay with Plasmodium falciparum [1], with Plasmodium falciparum [2] and in the assay on HepG2 were 97%, 93% and 21%, respectively.
Take `CCc1cccc2c(C#N)cn(CC(=O)NCCc3ccccc3)c12`: the Inhibition with Plasmodium falciparum [1] amounted to 95%; in the assay with Plasmodium falciparum [2], 64%; in the assay with HepG2, 1%.
Turning to `COc1ccc(CNCc2ccc(-c3ccc(-c4nc5cc(C(F)(F)F)ccc5[nH]4)s3)cc2)cc1.O=C(O)C(F)(F)F`, the Inhibition in the assay with Plasmodium falciparum [1] worked out at 100%; in the assay on Plasmodium falciparum [2] it was 98%; with HepG2, 38%.
The corresponding values for `CCN(CC)CCCN1CCN(C(=O)c2cccc(-c3noc(C(F)(F)F)n3)c2)CC1` are 91%, 74% and 0%.
Consider `CN(C)c1ccc(CN2CCC(NC(=O)c3ccc(-c4cccc(C(F)(F)F)c4)s3)CC2)cc1.O=C(O)C(F)(F)F`, for which the Inhibition with Plasmodium falciparum [1] is recorded as 97%; with Plasmodium falciparum [2], 40%; in the assay on HepG2, 90%.
Take `COc1ccc2nccc([C@@H](O)CN3CCC(NCc4cc5oc(=O)[nH]c5cc4Cl)CC3)c2c1.O=C(O)C(=O)O`: the Inhibition in the assay on Plasmodium falciparum [1] was 100%; in the assay on Plasmodium falciparum [2], 91%; in the assay with HepG2 it was 1%.
Regarding `COc1ccc(NC(=O)[C@H](Cc2ccccc2)Nc2cc(C)nc(Nc3ccccc3)n2)cc1.O=C(O)C(F)(F)F`, the Inhibition in the assay with Plasmodium falciparum [1] is given as 100%; with Plasmodium falciparum [2], 92%; with HepG2 it was 0%.
In the case of `CCOC(=O)CN(c1ccc(Br)cc1OCCOc1cc(Br)ccc1N(CC(=O)OCC)C(C)C(=O)OCC)C(C)C(=O)OCC` (centres undefined), the Inhibition in the assay with Plasmodium falciparum [1] is listed as 94%; with Plasmodium falciparum [2], 6%; in the assay with HepG2, 0%.
For `Fc1ccc2[nH]cc(CCNCc3ccc(-c4cccc(-c5nc6ccccc6[nH]5)c4)cc3)c2c1.O=C(O)C(F)(F)F`, in that order: 100%, 99% and 69%.
As to `CNCc1ccc(-c2ccc3ccnc(N)c3c2)cc1`, the Inhibition is on record as 94% in the assay on Plasmodium falciparum [1], 98% with Plasmodium falciparum [2] and 46% in the assay on HepG2.
For `COc1ccc(NC(=O)[C@H](CC(C)C)Nc2cc(C)nc(NCCc3cccs3)n2)cc1.O=C(O)C(F)(F)F`, the Inhibition with Plasmodium falciparum [1] came to 100%; with Plasmodium falciparum [2], 68%; in the assay on HepG2 it was 5%.
For `O=C(Nc1cccc(-c2ccc(-c3nc4cc(C(F)(F)F)ccc4[nH]3)s2)c1)c1cccnc1`, in that order: 100%, 99% and 74%.
Take `CC(=O)c1ccc(N2CCN(CCC3(c4ccc(Cl)c(Cl)c4)COCN(C(=O)c4ccccc4)C3)CC2)cc1` (centres undefined): the results for the Inhibition in the assay with Plasmodium falciparum [1], in the assay on Plasmodium falciparum [2] and in the assay with HepG2 were 88%, 95% and 12%, respectively.
For `CCC(C)NC(=O)Nc1cccc(-c2cccc(-c3nc4cccc(C)c4[nH]3)c2)c1` (centres undefined), the figures for the Inhibition in the assay on Plasmodium falciparum [1], in the assay with Plasmodium falciparum [2] and in the assay on HepG2 were 100%, 27% and 3%, respectively.
Consider `CN(C)Cc1c(O)ccc2[nH]c(-c3cccc(F)c3)nc12`, for which the values for the Inhibition with Plasmodium falciparum [1], in the assay with Plasmodium falciparum [2] and in the assay with HepG2 were 99%, 71% and 9%, respectively.
With `Cn1cncc1C(=O)Nc1ccc(-c2cccc(-c3nc4cc(F)ccc4[nH]3)c2)cc1`, the Inhibition was 100% with Plasmodium falciparum [1], 23% in the assay on Plasmodium falciparum [2] and 5% in the assay with HepG2.
Turning to `COc1ccc(NC(=O)CSc2nc(-c3ccccc3Cl)ns2)cc1OC`, the Inhibition with Plasmodium falciparum [1] came to 97%; with Plasmodium falciparum [2], 63%; in the assay with HepG2, 0%.
The corresponding values for `CCC(C)(C)C1CCc2[nH]c3ccccc3c(=O)c2C1` (centres undefined) are 97%, 96% and 16%.
For the compound `Cl.N#Cc1ccc(-c2ccc3nc(N4CCCN(C5CCC5)CC4)ccc3c2)cc1`, the Inhibition in the assay with Plasmodium falciparum [1] turned out to be 96%; in the assay with Plasmodium falciparum [2] it was 14%; with HepG2, 36%.
For `O=C(/C=C/c1ccc(Cl)c(Cl)c1)NCCCCCN1CCCC(CNC(=O)/C=C/c2ccccc2)C1` (centres undefined), the Inhibition in the assay on Plasmodium falciparum [1] is on record as 98%; with Plasmodium falciparum [2] it was 6%; in the assay on HepG2, 37%.
For the compound `NCC1CCCN1Cc1cccc(-c2ccc(-c3nc4ccccc4[nH]3)s2)c1.O=C(O)C(F)(F)F` (centres undefined), the Inhibition in the assay with Plasmodium falciparum [1] is 99%; with Plasmodium falciparum [2], 66%; with HepG2 it was 16%.
Turning to `COc1ccc(CCNCC(O)COc2nccc3c(S(=O)(=O)N4CCCNCC4)cccc23)cc1OC.Cl` (centres undefined), the Inhibition with Plasmodium falciparum [1] was 96%; in the assay on Plasmodium falciparum [2], 0%; with HepG2, 59%.
For `COc1cc(Cc2cnc(N)nc2N)cc(OCCCCCC(=O)O)c1OC.Cl`, the Inhibition in the assay on Plasmodium falciparum [1] is on record as 95%; with Plasmodium falciparum [2], 2%; in the assay on HepG2, 0%.
For the compound `Cc1ccc(O)cc1Nc1ccnc2cc(-c3ccccn3)ccc12.Cl` [GW440139A], the Inhibition turned out to be 97% in the assay with Plasmodium falciparum [1], 98% with Plasmodium falciparum [2] and 6% in the assay on HepG2.
Regarding `Cc1cc(=NN=Cc2ccccc2F)c2cc(C(F)(F)F)ccc2[nH]1`, the Inhibition is listed as 100% in the assay with Plasmodium falciparum [1], 67% in the assay on Plasmodium falciparum [2] and 5% in the assay on HepG2.
